From PubChem BioAssay
AmpC no deterg: AmpC beta-lactamase inhibition without detergent; P00811; AmpC nitrocefin hydrolysis, absorbance 480 nm, 0.0001% Triton; Potency, µM (doses to about 57.1 µM), inactives show top-dose activity change, negative = inhibition, hits mostly inhibitors; actives 0.52% (n = 330,000);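 also: plate controls were no compound for no effect and no enzyme for full effect; nearly all actives have a fitted effect of over 20% in size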
Target sequence (P00811 whole entry, looked up): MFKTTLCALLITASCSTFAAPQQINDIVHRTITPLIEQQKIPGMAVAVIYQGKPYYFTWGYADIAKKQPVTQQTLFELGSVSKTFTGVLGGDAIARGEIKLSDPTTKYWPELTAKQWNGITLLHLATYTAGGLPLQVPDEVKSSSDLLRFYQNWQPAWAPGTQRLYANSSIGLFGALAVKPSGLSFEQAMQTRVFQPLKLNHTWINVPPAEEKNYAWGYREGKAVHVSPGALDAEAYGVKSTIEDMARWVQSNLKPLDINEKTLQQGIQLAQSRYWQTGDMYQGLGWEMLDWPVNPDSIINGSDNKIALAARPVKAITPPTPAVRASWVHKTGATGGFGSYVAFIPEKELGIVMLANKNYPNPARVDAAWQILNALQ
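AmpC (5.3 nM in the dispensed reagent) in 20 mM phosphate pH 7.0 with 0.01% (detergent screen) or 0.0001% Triton X-100 was preincubated with compounds for 15 min at room temperature. Nitrocefin was then added from an 800 uM solution, and hydrolysis was followed at 480 nm.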
AmpC inh detg: inhibitors of E. coli AmpC beta-lactamase with detergent; P00811; AmpC hydrolysis of nitrocefin, absorbance 480 nm, 0.01% Triton; Potency, µM (top dose mostly 114 µM), for the others: at the top dose activity change, negative = inhibition, actives largely listed as inhibitors; actives 0.041% (n = 370,000); AID 485294;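 also: 0% = no-compound wells and -100% = no-enzyme wells; nearly all actives have a fitted effect of over 25% in size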
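AmpC (5.3 nM in the dispensed reagent) in 20 mM phosphate pH 7.0 with 0.01% (detergent screen) or 0.0001% Triton X-100 was preincubated with compounds for 15 min at room temperature. Nitrocefin was then added from an 800 uM solution, and hydrolysis was followed at 480 nm.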
FBPA Giardia inh: inhibitors of Giardia lamblia fructose-1,6-bisphosphate aldolase | A8B2U2 | purified Giardia FBPA | Potency, µM (series often up to 59.6 µM), without a hit: at the top dose activity, negative = inhibition, usual class: inhibitors | actives 0.71% (n = 290,000) | AID 2451; also: nearly all actives have a fitted effect of over 55% in size
Target sequence (A8B2U2 whole entry, looked up): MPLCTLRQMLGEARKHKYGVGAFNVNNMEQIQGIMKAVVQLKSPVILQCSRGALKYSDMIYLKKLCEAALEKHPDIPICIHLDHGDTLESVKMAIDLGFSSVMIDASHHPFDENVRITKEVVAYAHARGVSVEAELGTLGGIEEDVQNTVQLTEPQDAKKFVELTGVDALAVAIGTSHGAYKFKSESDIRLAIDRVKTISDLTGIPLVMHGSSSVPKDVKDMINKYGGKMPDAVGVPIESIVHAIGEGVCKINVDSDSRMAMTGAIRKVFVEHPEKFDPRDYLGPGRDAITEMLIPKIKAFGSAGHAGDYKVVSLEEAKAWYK
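40 nM FBPA preincubated 10 min at RT with compound (up to 57.5 uM final), then substrate plus GAPDH/TPI/NAD/arsenate coupling and diaphorase/resazurin added. Fluorescence read after 20 min at RT, 525/598 nm.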
Sm TGR block: S. mansoni TGR enzyme inhibition. purified TGR, DTNB reduction, TNB absorbance 405 nm. Q962Y6. Potency, µM (top dose mostly 114 µM), without a hit: at the highest dose activity change, negative = inhibition, most hits filed as inhibitors. actives 3% (n = 360,000); also: nearly all actives have a fitted effect of over 60% in size
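TGR 20 nM + NADPH 100 uM (dispensed conc.), cpd preinc 15 min RT; start with NADPH (500 uM addition) then DTNB (15 mM addition). Kinetic TNB absorbance, 405 nm filter. Four-parameter Hill fit across titration.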
* hit, by the source's call; ? = inconclusive; nt = no result shown; ! = not active in a repeat; [ ] = dose if it differs, or a comment. The list is not random: actives were taken first. Their share in the collection is about 3.6%. Calls follow the shape of the dose curve; as a rule, active = well fitted curve in the direction sought with a large enough effect; inconclusive = small, poorly fitted or top-dose-only effect, or another doubt; inactive = no such curve, though single readings can be large; an effect the other way counts as inactive or inconclusive. Unless noted, % is scaled to controls: 0 for no effect and ±100 for the full control effect; potency is read from the fitted curve at half-maximal effect.

SMILES	AmpC no deterg	AmpC inh detg	FBPA Giardia inh	Sm TGR block
CN1CCN(C(=O)/C(=C/c2cccs2)NC(=O)c2ccco2)CC1	-11%	?	-4%	nt
Cc1cc(C)nc(SCc2ccc(C(=O)NNC(=O)Nc3cccc(Cl)c3)cc2)n1	-7%	-5%	0%	-6%
CC1=C/C(=C/N(C)C)C(=O)O1	-6%	?	-9%	20µM*
CCN(c1ccccc1)S(=O)(=O)c1nnc(NC(=O)c2ccco2)s1	-24%	-13%	9%	20µM*!
CCOC(=O)c1cnc2c(C)cc(Cl)cc2c1NCCCN1CCOCC1	6%	1%	2%	?
O=C(CCCN1CCOCC1)c1ccc2c(c1)OCCO2	-6%	2%	0%	-22%
O=[N+]([O-])c1ccc(O)c2ncccc12	69%	-2%	20µM*	?
O=C1c2cccc3c([N+](=O)[O-])ccc(c23)C(=O)N1Cc1cccnc1	8%	2%	-10%	25µM*
O=C(/C=C/c1ccco1)NC(=S)Nc1ccc(Cl)cn1	-41%	1%	-20%	35µM*
CCOc1ccc(-n2c(C)cc(C(=O)CCl)c2C)cc1	-14%	-1%	0%	4.5µM*
Cc1cnc(CNc2nc(-c3cccc(NS(C)(=O)=O)c3)nc3ccccc23)cn1	nt	nt	-14%	nt
Cc1c(C(=O)c2ccc(F)cc2F)c2ccccn2c1CCC#N	-20%	-2%	?	35µM*
O=C(CSc1nnc(-c2ccncc2)o1)Nc1cc(Cl)ccc1C(=O)O	-12%	nt	nt	nt
COCCN(C)Cc1nc(C(c2ccccc2)c2ccccc2)no1	92%	1%	-6%	-29%
O=C(N/N=C\c1coc2ccccc2c1=O)c1ccco1	-26%	-12%	-4%	28µM*
COc1ccc(OCCC(=O)NC2=NCCS2)cc1	1%	1%	2%	2%
CC(C)CN1CCC(=O)N([C@H](CSc2ccc(Br)cc2)c2ccccc2)CC1	80%	-1%	14%	2.8µM*
COc1ccccc1/C=C1/C(=O)ON=C1C	3%	1%	-6%	-13%
COC(=O)C1=C(C)N(CCc2ccc(OC)c(OC)c2)C(=O)/C1=C\N(C)C	43%	-2%	-16%	7.9µM*
CC1CCCCC12NC(=O)N(CC(=O)Nc1ccc3[nH]c(=O)[nH]c3c1)C2=O (stereo unspecified)	-19%	?	nt	1%
COc1ccc(/C=N/n2c(-c3n[nH]c4c3CCC4)n[nH]c2=S)cc1	-38%	-9%	-6%	1%
O=[N+]([O-])c1cc(Cl)c2cccnc2c1O	-21%	1%	-19%	nt
Cc1ccc(S(=O)(=O)Cc2ccc(C(=O)N3CCN(c4cc(C)ccc4C)CC3)o2)cc1	-18%	-11%	1%	1%
OC1(c2ccc(F)cc2)CCNC1 (stereo unspecified)	-4%	0%	0%	-20%
CC(=C1C(=O)c2ccccc2C1=O)N1CCN(Cc2ccccc2)CC1	-19%	?	-21%	40µM*
SMILES	AmpC no deterg	AmpC inh detg	FBPA Giardia inh	Sm TGR block
C[C@H]1CN([C@@H](C)CO)C(=O)c2cccc(NS(=O)(=O)c3ccc(Cl)cc3)c2O[C@@H]1CN(C)CC1CCCCC1	249%	nt	nt	nt
COC(=O)C1C(=O)c2c([nH]c(C(=O)OCC3CCCO3)c2C)CC1C (stereo unspecified)	10µM*	?	-9%	-2%
CCCOc1ccc(C2c3c(oc4ccccc4c3=O)C(=O)N2CCCN2CCOCC2)cc1 (stereo unspecified)	102%	0%	-10%	35µM*
Cc1ccccc1/C=N/N1C(=O)CSC1=S	-29%	-2%	-5%	10µM*
COc1cc(CN2CCN(S(=O)(=O)c3ccc(F)cc3)CC2)cc(OC)c1OC	41%	-6%	?	-3%[11.4 µM]
CCCCN(C)CCC(=O)Nc1ccc2c(c1)CCC2	-20%	-7%	2%	2%
O=C(COC(=O)c1nc(Cl)ccc1Cl)Nc1ccc(Cl)cn1	-31%	?	nt	-17%
CCOC(=O)[C@@H]1[C@H]2COc3ccc(Br)cc3[C@H]2N2C(=O)N(c3ccc(F)cc3)C(=O)[C@@]12C	-24%	?	1%	7%
Cc1ccc(NC(=O)/C=C\C(=O)N(c2ccc(C(C)C)cc2)C(C(=O)NCc2ccco2)c2ccc(Cl)cc2)cc1 (stereo unspecified)	nt	-2%	nt	?
COc1ccc(CNC(=S)Nc2ccccc2Cl)cc1	-30%	-15%	?	40µM*
CCN1C(=O)/C(=C/c2nc3ccccc3c(=O)[nH]2)c2ccccc21	-21%	?	2%	-16%
CC(=O)N1CCN(C(=O)CCc2nnc(CCCCc3ccccc3)o2)CC1	-11%	1%	1%	45µM*
CCOC(=O)C1=C(C)N(c2ccccc2)C(=O)/C1=C\c1cccs1	-17%	?	3%	-4%
COc1ccc(S(=O)(=O)Nc2cc(Sc3ncn[nH]3)c(O)c3ccccc23)cc1	-28%	-5%	0.56µM*	0.5µM*
O=C(C1=C[C@H](c2ccc(Br)cc2)C[C@H](OCCCCO)O1)N1CCOCC1	72%	10%	-5%	35µM*
CN(C)/C=C1/C=C(c2ccccc2)OC1=O	-10%	?	-8%	32µM*
CCN1CC2([N+](=O)[O-])C=CC(=O)C([N+](=O)[O-])(C1)C2CC(=O)c1ccccc1 (stereo unspecified)	-27%	2%	-20%	13µM*
N=C1/C(=C\c2ccc(-c3ccc(C(=O)O)cc3)o2)C(=O)N=C2SC=C(c3ccccc3)N12	-28%	0%	?	-19%
Cc1ccc(-c2nc3nc(C)cc(N4CCN(c5cccc(C)c5C)CC4)n3n2)cc1	nt	8%	nt	56µM*
COc1cc(NC(=O)C/C(C)=N/NC(=O)C(=O)NCCO)c(OC)cc1Cl	148%	1%	-12%	3%
O=C(Oc1c(-c2ccccc2)oc2ccccc2c1=O)c1ccccc1	-19%	?	1%	21%
CNC(CC(=O)c1ccc([N+](=O)[O-])cc1)C(Cl)(Cl)Cl (stereo unspecified)	-18%	-12%	-28%	0.45µM*
Cc1cc(OC(C)C(=O)Nc2ccncc2)ccc1Cl (stereo unspecified)	-1%	-1%	13%	-20%
O=C(Nc1ccc(-n2cnnn2)cc1)c1cc(S(=O)(=O)N2CCCC2)ccc1Cl	-33%	-17%	nt	-9%
CCc1ccc(NC(=O)c2nc(S(=O)(=O)Cc3ccccc3)ncc2Cl)cc1	-28%	-11%	-20%	6.3µM*
SMILES	AmpC no deterg	AmpC inh detg	FBPA Giardia inh	Sm TGR block
CCCc1cc2c(=O)c(-c3nc4ccccc4s3)c(COCC(=O)O)oc2cc1O	-42%	-5%	-25%	40µM*
COc1cccc(NC(=O)CSc2nnc(-c3ccco3)c(-c3ccco3)n2)c1	-55%	-9%	?	2.8µM*
Cc1ccccc1C(=O)OC1OC(=O)C(Cl)=C1Nc1ccc(C(=O)O)cc1 (stereo unspecified)	1.1µM*	1.3µM*	-3%	-18%
FC(F)(F)c1cccc(NC(=S)Nc2ccc(Cl)cc2Cl)c1	-26%	-2%	-10%	22µM*
O=c1oc2ccccc2c2c1C1O[C@](c3ccsc3)(Cc3c1ccc1ccccc31)O2	?	?	-6%[12.9 µM]	8.9µM*
Cc1[nH]c2ccccc2c1C(C[N+](=O)[O-])c1cccs1 (stereo unspecified)	-23%[11.4 µM]	?	-11%	-1%
C/C=C\C=C\C(=O)Nc1cccc(C2=NOC3(C2)C[C@H](C(N)=O)N(C(=O)c2ccccc2C(=O)c2ccccc2)C3)c1 (stereo partly specified)	134%	-6%	-14%	3.2µM*
